# Where “and” joins values, the source holds several entries; their conditions need not be identical. Equal entries are not always repeated. Records with an inconclusive call do not appear. A call without a number means that no potency is given here. Calls of active or inactive are those of the source. Unless noted, the call rests on the fitted dose curve; in most records, active means well fitted curve in the direction sought with a large enough effect; inconclusive means small, poorly fitted or top-dose-only effect, or another doubt; inactive means no such curve, though single readings can be large or run the other way.
# Tests used:
# [1] = target: T1, Hexokinase-4 (Homo sapiens) + Glucokinase regulatory protein (Homo sapiens) (UniProt P35557+Q14397); assay: qHTS assay for inhibitors of recombinant human GCK-GKRP interaction: Diaphorase-coupled assay (AID 743205); settings: G6PDH/diaphorase resorufin fluorescence; series mostly up to 57.5 µM
# T1 sequence (P35557 whole entry, looked up): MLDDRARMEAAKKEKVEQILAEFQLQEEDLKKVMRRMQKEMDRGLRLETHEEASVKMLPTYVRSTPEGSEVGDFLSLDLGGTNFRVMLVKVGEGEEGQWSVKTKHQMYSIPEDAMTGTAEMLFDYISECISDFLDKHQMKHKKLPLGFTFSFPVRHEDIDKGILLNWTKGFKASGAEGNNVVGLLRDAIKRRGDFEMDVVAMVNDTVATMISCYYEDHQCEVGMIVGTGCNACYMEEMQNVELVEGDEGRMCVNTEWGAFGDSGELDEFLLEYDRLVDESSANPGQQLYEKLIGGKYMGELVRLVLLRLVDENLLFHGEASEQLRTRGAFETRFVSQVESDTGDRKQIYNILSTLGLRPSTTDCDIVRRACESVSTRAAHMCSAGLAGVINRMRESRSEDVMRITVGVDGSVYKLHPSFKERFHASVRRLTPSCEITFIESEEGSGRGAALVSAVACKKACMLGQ
# T1 sequence (Q14397 whole entry, looked up): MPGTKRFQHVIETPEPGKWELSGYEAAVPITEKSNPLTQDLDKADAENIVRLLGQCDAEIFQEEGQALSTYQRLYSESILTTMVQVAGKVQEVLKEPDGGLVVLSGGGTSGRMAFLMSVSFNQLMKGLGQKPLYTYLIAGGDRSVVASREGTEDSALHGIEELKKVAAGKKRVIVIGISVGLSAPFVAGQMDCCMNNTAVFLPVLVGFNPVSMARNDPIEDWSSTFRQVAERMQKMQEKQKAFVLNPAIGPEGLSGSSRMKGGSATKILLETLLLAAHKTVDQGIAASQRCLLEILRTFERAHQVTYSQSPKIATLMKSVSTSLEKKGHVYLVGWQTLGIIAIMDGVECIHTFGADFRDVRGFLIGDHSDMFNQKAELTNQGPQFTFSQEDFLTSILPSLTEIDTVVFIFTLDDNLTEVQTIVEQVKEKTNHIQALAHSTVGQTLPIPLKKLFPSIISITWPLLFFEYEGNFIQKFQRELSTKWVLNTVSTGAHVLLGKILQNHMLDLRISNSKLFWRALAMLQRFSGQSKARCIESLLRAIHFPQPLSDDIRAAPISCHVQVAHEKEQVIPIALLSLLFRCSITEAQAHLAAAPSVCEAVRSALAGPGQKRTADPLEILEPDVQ
# Method in brief: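 Resorufin fluorescence (525/590 nm), read each minute over 30 min, reports GCK activity coupled via G6PDH and diaphorase. Reaction: 10 nM GST-GCK, 10 nM FLAG-GKRP, 5 mM glucose, 0.4 mM ATP, 0.15 mM NADP+, 0.1 mM resazurin.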
# [2] = target: T1, Hexokinase-4 (Homo sapiens) + Glucokinase regulatory protein (Homo sapiens); assay: qHTS assay for inhibitors of recombinant human GCK-GKRP interaction: ADP-Glo assay (AID 743206); settings: ADP-Glo luminescence, 60 min, 0% = vehicle-only wells with enzyme present; series mostly up to 76.9 µM
# Method in brief: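 Pin-transferred compounds meet a 15 nM GST-GCK/15 nM FLAG-GKRP/2 uM S6P mix (dispense concentrations). ATP is then added to 0.4 mM final with 5 mM glucose, and the reaction runs 60 min at room temperature. ADP is quantified luminescently.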
# [3] = target: T1, Hexokinase-4 (Homo sapiens) + Glucokinase regulatory protein (Homo sapiens); assay: qHTS assay for inhibitors of recombinant human GCK-GKRP interaction: HTRF assay (AID 743207); settings: recombinant GCK-GKRP HTRF binding, 60 min; series mostly up to 57.5 µM
# Method in brief: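 HTRF read-out (ex 320 nm; 615/665 nm emission) after 60 min RT equilibration of 5 nM GST-GCK, 5 nM FLAG-GKRP, 2 uM S6P, compound and anti-FLAG/anti-GST detection antibodies; signal normalized between DMSO wells with and without GCK.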
# [4] = qHTS Assay for Identifying Gametocytocidal Compounds (AID 743244); further: potency means the concentration at half of the fitted maximal effect;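 on max response: actives lower the fluorescent signal which means gametocytes are killed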; settings: P. falciparum 3D7 stage III-V gametocytes, alamarBlue, 72 h; max response: stronger effect = lower value
# Method in brief: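 Fluorescence at Ex 525/Em 598 nm, recorded 24 h after alamarBlue addition, reports residual metabolic activity of 3D7 gametocytes (stages III–V) following 72 h compound exposure at 37 °C, 5% CO2.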
# [5] = qHTS profiling of the MIPE4 collection as inhibitors of Plasmodium falciparum (3D7) proliferation (AID 743344; call rule not given here); settings: P. falciparum 3D7 in erythrocytes, SYBR Green DNA fluorescence, 72 h; at 28.5 µM (top of the series)
# Method in brief: (§1)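 Parasite DNA was quantified by SYBR Green I fluorescence (ex 485, em 535 nm) after overnight lysis in saponin/Triton buffer at room temperature. Cultures at 0.3% parasitemia and 2.5% hematocrit were first exposed to compound for 72 h at 37 C; signals were normalised to artemisinin (0.29 uM) and vehicle wells.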
# [6] = qHTS profiling of the MIPE4 collection as inhibitors of Plasmodium falciparum (DD2) proliferation (Rep 2) (AID 743346; call rule not given here); settings: P. falciparum Dd2 in erythrocytes, SYBR Green DNA, 72 h; at 28.5 µM (top of the series)
# Method in brief: as §1
# [7] = qHTS profiling of the MIPE4 collection as inhibitors of Plasmodium falciparum (HB3) proliferation (AID 743347; call rule not given here); settings: P. falciparum HB3 in erythrocytes, SYBR Green DNA, 72 h; at 28.5 µM (top of the series)
# Method in brief: as §1
# [8] = qHTS profiling for inhibitors of Plasmodium falciparum (DD2) proliferation (AID 743323; call rule not given here); settings: lower = more inhibition; at 28.7 µM (top of the series) unless noted
# Method in brief: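 Parasite DNA quantified by SYBR Green fluorescence (ex 485, em 535 nm) after saponin/Triton lysis and overnight dark incubation. Cultures: 0.3% parasitemia, 2.5% hematocrit, 72 h, 37 C; data scaled between DMSO and 0.29 uM artemisinin.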
# [9] = qHTS profiling of the MIPE4 collection as inhibitors of Plasmodium falciparum (DD2) proliferation (AID 743345; call rule not given here); settings: P. falciparum Dd2 in erythrocytes, SYBR Green DNA, 72 h; at 28.5 µM (top of the series) unless noted
# Method in brief: as §1
smiles,measurement,setting,value
S=C(NC1CCCCC1)N1CCC(c2cnc[nH]2)CC1,outcome,[1],inactive
same,outcome,[2],inactive
same,outcome,[3],inactive
same,max response,[4],16.5% (inactive)
Cn1cnc(CCN)c1,outcome,[1],inactive
same,outcome,[2],inactive
same,outcome,[3],inactive
same,max response,[4],33.2% (inactive)
CCCN1CCC[C@H](c2cccc(O)c2)C1,outcome,[1],inactive
same,outcome,[2],inactive
same,outcome,[3],inactive
same,max response,[4],-8.29% (inactive) and 20.7% (inactive)
NCCc1c[nH]c2ccccc12,outcome,[1],inactive
same,outcome,[2],inactive
same,outcome,[3],inactive
same,max response,[4],11% (inactive)
CCCN(CCC)C1CCc2ccc(O)cc2C1 (configuration not stated),outcome,[1],inactive
same,outcome,[2],inactive
same,outcome,[3],inactive
same,max response,[4],6.52% (inactive)
NC(=NCCC[C@H](N)C(=O)O)N[N+](=O)[O-],outcome,[1],inactive
same,outcome,[2],inactive
same,outcome,[3],inactive
same,max response,[4],11.8% (inactive)
COC(=O)[C@@H](N)CCCN=C(N)N[N+](=O)[O-],outcome,[1],inactive
same,outcome,[2],inactive
same,outcome,[3],inactive
same,max response,[4],6.28% (inactive)
same,"parasite growth, % of DMSO control",[5],91.3%
same,"parasite growth, % of control (lower = inhibition)",[6],82%
same,"growth, % of control",[7],92.1%
O=C(O)Cc1cnc[nH]1,outcome,[1],inactive
same,outcome,[2],inactive
same,outcome,[3],inactive
same,max response,[4],3.18% (inactive)
O=C(Cc1ccc(Cl)c(Cl)c1)N1CCCCC1CN1CCCC1 (configuration not stated),outcome,[1],inactive
same,outcome,[2],inactive
same,outcome,[3],inactive
same,max response,[4],17.1% (inactive)
C[N+]1(C)C2CCC1CC(OC(=O)C(CO)c1ccccc1)C2 (configuration not stated),outcome,[1],inactive
same,outcome,[2],inactive
same,outcome,[3],inactive
same,max response,[4],23.1% (inactive) and 28.3% (inactive)
C[C@]12CCC3C(CC[C@H]4C[C@H](O)CC[C@]34C)C1CC[C@@H]2C(=O)CO (some centres not stated),outcome,[1],inactive
same,outcome,[2],inactive
same,outcome,[3],inactive
same,max response,[4],12.3% (inactive)
C/C=C(/C)C(=O)O[C@H]1C(C)=C2[C@H]([C@@H]1OC(=O)CCCCCCC)[C@@](C)(OC(C)=O)C[C@H](OC(=O)CCC)[C@@]1(O)[C@H]2OC(=O)[C@@]1(C)O,outcome,[1],inactive
same,outcome,[2],inactive
same,outcome,[3],inactive
same,"activity, percent of control",[8],1.02%
O=C(O)CC[N+](=O)[O-],outcome,[1],inactive
same,outcome,[2],inactive
same,outcome,[3],inactive
same,max response,[4],13% (inactive)
NC(N)=NOCCC(N)C(=O)O (configuration not stated),outcome,[1],inactive
same,outcome,[2],inactive
same,outcome,[3],inactive
same,max response,[4],10.4% (inactive)
COc1ccc2c(c[n+](C)c3c4cc5c(cc4ccc23)OCO5)c1OC,outcome,[1],inactive
same,outcome,[2],inactive
same,outcome,[3],inactive
same,Potency,[4],18.7 µM (active)
same,"activity, percent of control",[8],36.7%
same,"parasite growth, % of DMSO control",[5],71.2%
same,"parasite growth, % of control (lower = inhibition)",[6],99%
same,"growth, % of control",[7],104%
NC1CCc2cc(O)c(O)cc2C1 (configuration not stated),outcome,[1],inactive
same,outcome,[2],inactive
same,outcome,[3],inactive
same,max response,[4],20.3% (inactive)
CC(C)Oc1cccnc1N(C)C1CCN(Cc2ccccc2)CC1,outcome,[1],inactive
same,outcome,[2],inactive
same,outcome,[3],inactive
same,max response,[4],-6.11% (inactive)
CCCCc1ccc(C(=O)O)nc1,outcome,[1],inactive
same,outcome,[2],inactive
same,outcome,[3],inactive
same,max response,[4],4.22% (inactive) and 15% (inactive)
NC(=O)CN1CC(O)CC1=O (configuration not stated),outcome,[1],inactive
same,outcome,[2],inactive
same,outcome,[3],inactive
same,max response,[4],-2.78% (inactive) and 8.87% (inactive)
NC(CP(=O)(O)O)C(=O)O (configuration not stated),outcome,[1],inactive
same,outcome,[2],inactive
same,outcome,[3],inactive
same,max response,[4],4% (inactive)
C[C@@H]1O[C@H](C[N+](C)(C)C)C[C@H]1O,outcome,[1],inactive
same,outcome,[2],inactive
same,outcome,[3],inactive
same,max response,[4],7.91% (inactive)
CC1=NN=C(c2ccc(N)cc2)c2cc3c(cc2C1)OCO3,outcome,[1],inactive
same,outcome,[2],inactive
same,outcome,[3],inactive
same,max response,[4],7.34% (inactive)
same,"parasite growth, % of DMSO control",[5],133%
same,"parasite growth, % of control (lower = inhibition)",[6],93%
same,"growth, % of control",[7],685%
NC(CCP(=O)(O)O)C(=O)O (configuration not stated),outcome,[1],inactive
same,outcome,[2],inactive
same,outcome,[3],inactive
same,max response,[4],12.6% (inactive)
O=C(N[C@H]1CN2CCC1CC2)c1ccc(Cl)cc1,outcome,[1],inactive
same,outcome,[2],inactive
same,outcome,[3],inactive
same,"parasite growth, % of DMSO control",[5],89.4%
same,"parasite growth remaining, % of DMSO control (lower = more inhibition)",[9],82.1%
same,"parasite growth, % of control (lower = inhibition)",[6],31.9%
same,"growth, % of control",[7],71.8%
CCCN(CCC)[C@@H]1CCc2ccc(O)cc2C1,outcome,[1],inactive
same,outcome,[2],inactive
same,outcome,[3],inactive
same,max response,[4],10.7% (inactive)
NC1CC1c1ccccc1 (configuration not stated),outcome,[1],inactive
same,outcome,[2],inactive
same,outcome,[3],inactive
same,max response,[4],14.3% (inactive)
same,"parasite growth, % of DMSO control",[5],95.6%
same,"parasite growth remaining, % of DMSO control (lower = more inhibition)",[9],17.6%
same,"parasite growth, % of control (lower = inhibition)",[6],105%
same,"growth, % of control",[7],109%
CS(=N)(=O)CC[C@H](N)C(=O)O (some centres not stated),outcome,[1],inactive
same,outcome,[2],inactive
same,outcome,[3],inactive
same,max response,[4],-10.6% (inactive)
c1ccc(C2(c3ccccc3)CC2C2=NCCN2)cc1 (configuration not stated),outcome,[1],inactive
same,outcome,[2],inactive
same,outcome,[3],inactive
same,max response,[4],-4.94% (inactive) and 21.7% (inactive)
C#CCOC(=O)C1=CCCN(C)C1,outcome,[1],inactive
same,outcome,[2],inactive
same,outcome,[3],inactive
same,max response,[4],10.6% (inactive)
CCCN1CCO[C@@H]2c3cc(O)ccc3OC[C@H]21,outcome,[1],inactive
same,outcome,[2],inactive
same,outcome,[3],inactive
same,max response,[4],-5.59% (inactive) and 5.71% (inactive)
Oc1ccc2c3c1O[C@H]1c4[nH]c5c(c4C[C@@]4(O)[C@@H](C2)N(CC2CC2)CC[C@]314)C[C@@]1(O)[C@H]2Cc3ccc(O)c4c3[C@@]1(CCN2CC1CC1)[C@H]5O4,outcome,[1],inactive
same,outcome,[2],inactive
same,outcome,[3],inactive
same,"parasite growth, % of DMSO control",[5],10.3%
same,"parasite growth, % of control (lower = inhibition)",[6],13%
same,"growth, % of control",[7],4.03%
CC[C@@H](C(N)=O)N1CCCC1=O,outcome,[1],inactive
same,outcome,[2],inactive
same,outcome,[3],inactive
same,max response,[4],27.6% (inactive)
same,"parasite growth, % of DMSO control",[5],69.9%
same,"parasite growth remaining, % of DMSO control (lower = more inhibition)",[9],90.5%
same,"parasite growth, % of control (lower = inhibition)",[6],46.9%
same,"growth, % of control",[7],78.5%
CCN1C[C@]2(OC(=O)c3ccccc3NC(C)=O)CC[C@H](OC)[C@@]34[C@H]5CC6[C@@H](OC)C[C@](O)(C(C[C@@H]23)[C@@H]14)[C@@]5(O)[C@@H]6OC,"parasite growth, % of DMSO control",[5],97%
same,"parasite growth, % of control (lower = inhibition)",[6],72.6%
same,"growth, % of control",[7],85.8%
CCN(CC)C(=O)c1ccc(C2=CC3(CCNCC3)Oc3cccc(O)c32)cc1,"parasite growth, % of DMSO control",[5],21.1%
same,"parasite growth remaining, % of DMSO control (lower = more inhibition)",[9],42.1%
same,"parasite growth, % of control (lower = inhibition)",[6],14.4%
same,"growth, % of control",[7],38.8%
CC[C@@H]1[C@@H](C)O[C@@](O)([C@@H](C)[C@H](O)[C@H](C)[C@H]2OC(=O)C=CC=C[C@@H](C)[C@@H]([C@@H](C)[C@@H](O)[C@H](C)[C@@]3(O)C[C@H](O[C@H]4C[C@H](O)[C@H](O)[C@H](C)O4)[C@H](CC)[C@@H](C)O3)OC(=O)C=CC=C[C@@H]2C)C[C@H]1O[C@H]1C[C@H](O)[C@H](O)[C@H](C)O1,"parasite growth, % of DMSO control",[5],49.6%
same,"parasite growth, % of control (lower = inhibition)",[6],25.8%
same,"growth, % of control",[7],47.6%
CCc1c(C(=O)C(N)=O)c2c(OCC(=O)O)cccc2n1Cc1ccccc1,"parasite growth, % of DMSO control",[5],111%
same,"parasite growth, % of control (lower = inhibition)",[6],83.8%
same,"growth, % of control",[7],99.7%
COc1ccc(C(=O)c2c(C)n(CCN3CCOCC3)c3cc(I)ccc23)cc1,"parasite growth, % of DMSO control",[5],44.6%
same,"parasite growth, % of control (lower = inhibition)",[6],35.4%
same,"growth, % of control",[7],33.7%

# — PubChem BioAssay (NCATS)
